Test results reported in PubChem BioAssay (NCI).
Compounds without any hit were thinned out: in the full panel of roughly 83,000, 20% have a hit.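 A percent growth of 40 corresponds to 60% growth inhibition; 0 means no net growth; -100 means all cells died. Active threshold: below 10.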 Active and inactive are the calls of the source.

Columns and labels:
Experiment in all cases: NCI-60 one-dose screen, 48 h (100 = growth as untreated, 0 = no growth, -100 = all killed)
HCT-15 colon = settings: 10 µM unless noted
SNB-75 CNS = settings: 10 µM unless noted
SNB-19 CNS = settings: 10 µM unless noted
U251 CNS = settings: 10 µM unless noted
PC-3 prostate = settings: 10 µM unless noted
SK-MEL-5 melanoma = settings: 10 µM unless noted
UACC-62 melanoma = settings: 10 µM unless noted
LOX IMVI melanoma = settings: 10 µM unless noted
SK-MEL-28 melanoma = settings: 10 µM unless noted
SK-MEL-2 melanoma = settings: 10 µM unless noted
SN12C renal = settings: 10 µM unless noted
UO-31 renal = settings: 10 µM unless noted
TK-10 renal = settings: 10 µM unless noted
ACHN renal = settings: 10 µM unless noted
CAKI-1 renal = settings: 10 µM unless noted
A498 renal = settings: 10 µM
HL-60(TB) leukemia = settings: 10 µM unless noted
CCRF-CEM leukemia = settings: 10 µM unless noted
EKVX NSCLC = settings: 10 µM unless noted

Measured: growth

CC(=O)O[C@H]1CC[C@@]2(C)C(=CC[C@H]3[C@@H]4C[C@@H](N5CC5)[C@H](C(C)=O)[C@@]4(C)CC[C@@H]32)C1
inactive: HCT-15 colon 91.6% | SNB-75 CNS 79.2% | SNB-19 CNS 100% | U251 CNS 91.5% | PC-3 prostate 77.9% | SK-MEL-5 melanoma 85.2% | UACC-62 melanoma 92.8% | LOX IMVI melanoma 87.6% | SK-MEL-28 melanoma 102% | SK-MEL-2 melanoma 103% | SN12C renal 88.9% | UO-31 renal 104% | TK-10 renal 105% | ACHN renal 83.1% | CAKI-1 renal 89.3% | A498 renal 98.7% | HL-60(TB) leukemia 92.4% | CCRF-CEM leukemia 78%

O=C(NCCN1CC1)C(=O)NCCN1CC1
inactive: HCT-15 colon 95.2% | SNB-75 CNS 76% | SNB-19 CNS 101% | PC-3 prostate 93.2% | SK-MEL-5 melanoma 94.6% | UACC-62 melanoma 91.7% | LOX IMVI melanoma 80.2% | SK-MEL-28 melanoma 102% | SK-MEL-2 melanoma 97.1% | SN12C renal 87.3% | UO-31 renal 96.4% | TK-10 renal 83.6% | ACHN renal 67.9% | A498 renal 105% | HL-60(TB) leukemia 63.1% | CCRF-CEM leukemia 56.8%

O=C([O][Hg][c]1ccccc1)c1ccccc1
inactive: SNB-19 CNS 56.8% | PC-3 prostate 35.4% | A498 renal 40.7%
active: HCT-15 colon -62.7% | SNB-75 CNS -4.27% | U251 CNS -31.9% | SK-MEL-5 melanoma 5.37% | UACC-62 melanoma -42.3% | LOX IMVI melanoma -80.3% | SK-MEL-28 melanoma -61.1% | SK-MEL-2 melanoma -33.3% | SN12C renal -85.4% | UO-31 renal -92.2% | TK-10 renal -86.5% | ACHN renal -90.5% | CAKI-1 renal -89.3% | HL-60(TB) leukemia -53.5% | CCRF-CEM leukemia -33.8%

CC(=O)c1ccc(C(=O)NCC2CCC3(CC2)OOC2(CCCCC2)OO3)cc1
active: EKVX NSCLC -1.77% | UO-31 renal -78.4% | CAKI-1 renal -29.9%
inactive: HCT-15 colon 82.5% | SNB-75 CNS 99.8% | SNB-19 CNS 96.9% | U251 CNS 64.4% | PC-3 prostate 71% | UACC-62 melanoma 80.9% | LOX IMVI melanoma 35.3% | SK-MEL-28 melanoma 95.5% | SK-MEL-2 melanoma 76.7% | SN12C renal 78% | TK-10 renal 86.3% | ACHN renal 64.6% | A498 renal 89.2% | HL-60(TB) leukemia 19.6% | CCRF-CEM leukemia 31.9%

CCn1cnc2c(Nc3cccc(Cl)c3)nc(N[C@@H]3CCCC[C@@H]3N)nc21
active: HCT-15 colon 6.27% | SNB-75 CNS -5.9% | SNB-19 CNS 7.42% | U251 CNS 6.89% | PC-3 prostate 4.71% | LOX IMVI melanoma -8.41% | SK-MEL-2 melanoma -1.69% | SN12C renal 6.96% | UO-31 renal -13.3% | ACHN renal 0.47% | HL-60(TB) leukemia -51.6% | CCRF-CEM leukemia 2.54%
inactive: UACC-62 melanoma 10.2% | SK-MEL-28 melanoma 22.8% | EKVX NSCLC 11.8% | TK-10 renal 13.5% | CAKI-1 renal 25.1%

Nc1nnnc2nc[nH]c12
inactive: HCT-15 colon 20.9% | SNB-75 CNS 45.8% | U251 CNS 19.4% | PC-3 prostate 11.5% | SK-MEL-5 melanoma 33.8% | SK-MEL-28 melanoma 14.8% | SN12C renal 10.9% | TK-10 renal 33.3% | A498 renal 12.7%
active: UACC-62 melanoma -50.9% | LOX IMVI melanoma 6.61% | SK-MEL-2 melanoma -16.8% | EKVX NSCLC 8.89% | UO-31 renal 3.57% | CAKI-1 renal -11.1% | HL-60(TB) leukemia -4.59% | CCRF-CEM leukemia 0.72%

C=CCn1cc(C=C2C(=O)N(C)C(=O)N(C)C2=O)c2ccccc21
active: A498 renal -90.6%
inactive: HCT-15 colon 106% | SNB-75 CNS 78.7% | SNB-19 CNS 96.2% | U251 CNS 98.2% | PC-3 prostate 89.4% | UACC-62 melanoma 93.8% | LOX IMVI melanoma 94.8% | SK-MEL-28 melanoma 97.9% | SK-MEL-2 melanoma 102% | EKVX NSCLC 84.4% | SN12C renal 102% | UO-31 renal 78.2% | TK-10 renal 120% | ACHN renal 98.9% | CAKI-1 renal 90.3% | HL-60(TB) leukemia 121% | CCRF-CEM leukemia 87.9%
